Screening results from PubChem.
Sampled rows, rich in hits. Any-hit rate of the full collection: about 21%.
NS1 function inh: blocks influenza NS1 protein function; Potency, µM (titrated, usually from 46.1 µM); 0.4% of 270,000 active; AID 2326; calls by dose curve; also: actives are rising curves; nearly all actives have a fitted effect of over 50% in size
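Read-out: OD600 growth recovery of NS1-expressing budding yeast. Cells grown overnight at 30C in -URA glucose medium, washed, resuspended and diluted 1:100 in 2% galactose assay medium, pH 6.0. Same strain lacking NS1 served as positive control.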
Pf growth 48h: P. falciparum growth inhibition at 48 hours (one generation). 5.9% of 310,000 active. Potency, µM (top dose mostly 28.7 µM), most hits filed as inhibitors. AID 504832. P. falciparum luciferase growth in erythrocytes, 48 h
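Luciferase-expressing parasites in RBCs, 2% Hct / 0.1% parasitemia final; RPMI 1640 + 0.5% Albumax; 37 C, 5% CO2, one generation; luminescence read-out, lower signal = inhibition.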
Shiga inhibitor: inhibitors of Shiga toxin in Vero cells; Vero cells, Shiga toxin protein synthesis inhibition reporter; inhibition, % at 38.7 µM; 9.2% of 290,000 active; AID 2315; in the data active = inhibition mostly above about 28%, no sharp cut-off; inactive = mostly below about 43%
Pf growth 96h: inhibits malaria parasite growth, 96 h; P. falciparum luciferase reporter growth, 96 h; Potency, µM (highest dose often 28.7 µM), most hits filed as inhibitors; AID 504834; 6.9% of 320,000 active
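Two-generation exposure (96 h) targets delayed-death phenotype. Reporter parasites carrying integrated firefly luciferase, in red cells at 2% hematocrit and 0.05% parasitemia final, kept at 37 C, 5% CO2; luminescence loss indicates inhibition.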
SARS PLP yeast: blocks SARS-CoV papain-like protease in a yeast assay; Potency, µM (doses to about 32.9 µM), actives largely listed as activators; AID 485353; S. cerevisiae expressing SARS-CoV PLpro, growth rescue; 0.19% of 330,000 active; calls by dose curve; also: nearly all actives have a fitted effect of over 55% in size
CHX counter: counter-screen hit for Shiga toxin inhibitors, cycloheximide; cell reporter, cycloheximide protein synthesis inhibition counterscreen; max response, %; 12% of 300,000 active; AID 2314; in the data active = max response mostly above about 13%, no sharp cut-off; inactive = mostly below about 14%; also: read at 38.3 µM for the half of the compounds with a filed dose
Large screens that a line does not name were inactive. Unless noted, calls follow the shape of the dose curve; as a rule, active = well fitted inhibition curve with a large enough effect; inconclusive = small, poorly fitted or top-dose-only effect, or another doubt; inactive = no such curve, though single readings can be large or run the other way.

CC(=O)c1cn(CC(=O)Nc2ccccc2Cl)c2ccccc12	none (no result: Shiga inhibitor)
O=S1(=O)c2cccc3cccc(c23)N1CCBr	none
COC(=O)CCCc1nc2ccccc2s1	Shiga inhibitor 32.9
COc1c(C(=O)Nc2ccc(Br)cn2)ccc2ccccc12	Shiga inhibitor 76, CHX counter 26
COc1ccc(C(=O)NC(C)c2nc3ccccc3[nH]2)cc1OC (stereo not given)	Pf growth 96h inconclusive
CCC(COC)NC(=O)CCc1nnc(Cc2cccc(C(F)(F)F)c2)o1 (stereo not given)	Shiga inhibitor 60, CHX counter 46
CC(C)CN(C(=O)c1nn(C)c(=O)c2ccccc12)c1nc2ccccc2s1	Pf growth 48h 10µM (no result: Pf growth 96h)
O=C(Nc1cccc(O)c1)c1ccc(NC(=O)c2cccs2)cc1	Shiga inhibitor 130, CHX counter 74
COc1ccc(NC(=S)Nc2cccc(Cl)c2Cl)cc1OC	none (no result: NS1 function inh)
CN=C1c2ccccc2CN1c1cccc(C(=O)OC)c1	Pf growth 96h inconclusive
Cc1noc(C)c1CSCC(=O)Nc1cccc(C(F)(F)F)c1	none (no result: NS1 function inh, Pf growth 48h, Shiga inhibitor, Pf growth 96h, CHX counter)
O=C(CNC(=O)c1ccc(Cl)cc1Cl)OCN1C(=O)c2ccccc2C1=O	none (no result: NS1 function inh, Shiga inhibitor, CHX counter)
Cc1ccc(S(=O)(=O)CC(=O)Nc2nc(-c3ccccc3)cs2)cc1	none (no result: Pf growth 48h)
CCn1c(SCC(=O)NCc2ccco2)nc2ccccc2c1=O	none
COc1ccc(CNC(=O)c2cccc(C)c2[N+](=O)[O-])cc1	Pf growth 96h inconclusive, SARS PLP yeast inconclusive
Nc1ccc(N2CCN(c3ccccc3)CC2)c(F)c1	Shiga inhibitor 57, CHX counter 14
Cc1cccc(NC(=O)COc2ccc(-c3nn(C)c(=O)c4ccccc34)cc2)c1	Pf growth 48h inconclusive
CCOC(=O)N1CCN(S(=O)(=O)c2ccc(F)c(C(=O)Nc3ccc(C)c(Cl)c3)c2)CC1	Pf growth 48h 13µM
CC(NC(=O)NC(=O)c1ccc(F)cc1)C1CC1 (stereo not given)	none (no result: NS1 function inh, Pf growth 48h, Shiga inhibitor, Pf growth 96h, CHX counter)
COc1ccc(NC(=S)NCc2ccc(Cl)cc2)c(OC)c1	NS1 function inh inconclusive, Pf growth 48h inconclusive, Pf growth 96h inconclusive, CHX counter 15 (no result: Shiga inhibitor)
COc1cccc(CC(=O)OC(C)C(=O)Nc2ncc(Cl)cc2Cl)c1 (stereo not given)	none (no result: NS1 function inh, Shiga inhibitor, CHX counter)
COCCN(C)Cc1cn(-c2ccc(F)cc2F)nc1-c1ccccc1C	none
O=C1NCCCC1C(=O)N1CCN(C(=O)C2CCCNC2=O)CC1 (stereo not given)	Pf growth 48h 12µM
Cc1cc(C)n2nc(SCC(=O)Nc3ccccc3C)nc2n1	none
CCn1c(SCC(=O)NCCc2ccccc2)nc2sc3c(c2c1=O)CCN(C)C3	Pf growth 48h 1.7µM, Pf growth 96h 0.37µM
Cc1ccc(C2c3c(oc4ccc(Cl)cc4c3=O)C(=O)N2CCCN2CCOCC2)o1 (stereo not given)	Pf growth 48h inconclusive, Pf growth 96h inconclusive, CHX counter 9.5
C=C(C)[C@@]12OC3(c4ccccc4)O[C@@H]1[C@@H]1[C@@H]4O[C@]4(CO)[C@@H](O)[C@]4(O)C(=O)C(C)=C[C@H]4[C@@]1(O3)[C@H](C)[C@H]2OC(=O)/C=C/C=C/c1ccccc1	none (no result: NS1 function inh, Pf growth 48h, Pf growth 96h, SARS PLP yeast)
O=S(=O)(c1ccccc1)N1N=C(c2ccccc2)CC1c1ccccc1 (stereo not given)	Pf growth 48h inconclusive, Pf growth 96h inconclusive
Cc1ccc(N2C(=O)C3N=NN(CC(=O)N4N=C(c5ccccc5)CC4c4ccccc4)C3C2=O)cc1 (stereo not given)	Pf growth 48h 11.7µM (no result: NS1 function inh)
CCn1cc(NC(=O)CCl)c(C)n1	Pf growth 48h inconclusive, Pf growth 96h inconclusive
O=C(/C=C/c1ccccc1)c1c[nH]c2ccccc12	Shiga inhibitor 64.0, CHX counter 34.2
O=[N+]([O-])c1cccc(NC(=S)NCCc2ccccc2)c1	Pf growth 48h inconclusive, Shiga inhibitor 60.2, CHX counter 39.4
O=C(CNC(=O)c1ccccc1Br)N/N=C/c1cc(Br)ccc1O	Pf growth 48h inconclusive (no result: NS1 function inh)
O=C(COc1cccnc1[N+](=O)[O-])Nc1cccc(S(=O)(=O)N2CCCCC2)c1	none
COc1ccc(N(C(=O)CNC(=O)c2ccco2)C(C(=O)NCC2CCCO2)c2ccccc2)c(OC)c1 (stereo not given)	none
CCOC(=O)C1CCCN(Cc2cc(=O)oc3cc(C)c(C)cc23)C1 (stereo not given)	CHX counter 37.0 (no result: NS1 function inh)
